Test results as given in article PMC4242493, “Sequence specificity incompletely defines the genome-wide occupancy of Myc”.
Whole data set: some 33,000 sequences, median “normalized occupancy” near 0.075, cut for the highest 2% near 0.095. The sample as a whole holds a higher share of the highest values than the screen did.

biological target: MaxL homodimer (Homo sapiens, UniProt P61244 1-160); assay: universal protein-binding microarray (PBM); PBS-based mixture, 10 nM His-tagged protein dimer, 2% milk, 200 ng/uL BSA, 50 ng/uL salmon testes DNA, 0.02% TX-100; detection with Alexa 488 anti-His antibody;; high values mean tight binding; conditions: protein: recombinant; tags: C-terminal His-tag (pET21a); chain copies: 2; dsDNA, one strand shown
Sequence (P61244 whole entry): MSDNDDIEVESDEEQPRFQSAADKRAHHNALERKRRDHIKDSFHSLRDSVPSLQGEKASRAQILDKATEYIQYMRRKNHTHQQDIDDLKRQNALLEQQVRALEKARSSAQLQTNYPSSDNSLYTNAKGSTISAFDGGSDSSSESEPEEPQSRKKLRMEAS
Outline: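 A His-tagged protein dimer at 10 nM was incubated on Agilent 4 x 44 K arrays of the 'all 10-mer' universal design, then labelled with 10 ng/μL fluorophore-conjugated anti-His antibody and scanned on a GenePix 4400A. A fluorescence intensity was assigned to each 8-mer. Binding occupancy is each such intensity normalised to that of the highest-ranked one.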

Sequence	binding signal
CTGTTGTA	0.0736 normalized occupancy
ACTACTAT	0.0796 normalized occupancy
CAACGTGA	0.118 normalized occupancy
CTGAAAAC	0.0806 normalized occupancy
CATGTACG	0.0957 normalized occupancy
AGGCGTCG	0.0733 normalized occupancy
ACACGCCG	0.1 normalized occupancy
AACAGCAC	0.0765 normalized occupancy
ACACCTGA	0.0871 normalized occupancy
CCGTGCGC	0.0813 normalized occupancy
CCTCCATC	0.0784 normalized occupancy
AAAGAGGA	0.0738 normalized occupancy
GAAGCATC	0.076 normalized occupancy
ACGTGAGG	0.0969 normalized occupancy
AGGTGGCA	0.082 normalized occupancy
AACCATGT	0.0862 normalized occupancy
AGCGCGCG	0.0841 normalized occupancy
GATGATTA	0.0816 normalized occupancy
AAGTGGAT	0.0727 normalized occupancy
CCGTCATC	0.0727 normalized occupancy
CACGCGCC	0.116 normalized occupancy
CGACAGCA	0.0797 normalized occupancy
ATACTGGC	0.0812 normalized occupancy
CGGACGCA	0.0735 normalized occupancy
AAGCATCT	0.0778 normalized occupancy

Sequence	binding signal
GTGGACCA	0.0775 normalized occupancy
CATGGGGC	0.0935 normalized occupancy
AAATGCGG	0.0791 normalized occupancy
AAACATAC	0.0888 normalized occupancy
CAATTAAA	0.0744 normalized occupancy
ATATGTGA	0.0878 normalized occupancy
ATGTGGGG	0.0878 normalized occupancy
AGTAGTAG	0.0786 normalized occupancy
ACCCACCA	0.088 normalized occupancy
ACGTGTAG	0.103 normalized occupancy
CCATATGC	0.1 normalized occupancy
ACATGGTG	0.0914 normalized occupancy
CAGCATGA	0.106 normalized occupancy
ATATGGCG	0.0846 normalized occupancy
AAATGGGT	0.0763 normalized occupancy
AGGCGTGC	0.0963 normalized occupancy
ACACGTAT	0.0833 normalized occupancy
CACGCTAC	0.0972 normalized occupancy
GACCACGA	0.0865 normalized occupancy
CGGCATCC	0.078 normalized occupancy
GAGGAAGA	0.075 normalized occupancy
ACACATGG	0.159 normalized occupancy
ACACGTAG	0.0822 normalized occupancy
GTTACGTA	0.0751 normalized occupancy
ACCTGTAA	0.0823 normalized occupancy

Sequence	binding signal
AATCGGGA	0.0782 normalized occupancy
CCCCGTTA	0.0766 normalized occupancy
AACGTTAG	0.0732 normalized occupancy
AGACTGTA	0.0748 normalized occupancy
GAAAGCGC	0.0724 normalized occupancy
ATGCGTGA	0.0965 normalized occupancy
GCGACGCA	0.0736 normalized occupancy
CAAACGTC	0.0739 normalized occupancy
AACGCATA	0.0871 normalized occupancy
CCAGGGGA	0.0742 normalized occupancy
GAGCATGA	0.0963 normalized occupancy
AAATGTGC	0.0962 normalized occupancy
CTCTCAGC	0.0719 normalized occupancy
AATGGGAA	0.0775 normalized occupancy
AGGCATAG	0.0784 normalized occupancy
ACTGTTTC	0.0744 normalized occupancy
GCACGAGA	0.098 normalized occupancy
CTCGATAC	0.0749 normalized occupancy
ACACCTGC	0.0956 normalized occupancy
CACGTGTA	0.536 normalized occupancy
CGCGCGCG	0.0873 normalized occupancy
AGCGTGTC	0.0932 normalized occupancy
ACTTGGGG	0.0791 normalized occupancy
ACTTTACC	0.0744 normalized occupancy
AGTCGTAT	0.0756 normalized occupancy

Sequence	binding signal
CCACGTTC	0.0913 normalized occupancy
AAGTGTAA	0.0802 normalized occupancy
AATGGGGG	0.0803 normalized occupancy
GAGTGGAC	0.0761 normalized occupancy
ACACGCGA	0.116 normalized occupancy
ACTTGTGC	0.0751 normalized occupancy
GCATTCTA	0.0844 normalized occupancy
ATTCCACG	0.0964 normalized occupancy
AGAGATAA	0.0771 normalized occupancy
AGGTAACC	0.0749 normalized occupancy
ATAAAAGG	0.0778 normalized occupancy
CAGCATAC	0.0829 normalized occupancy
AAACGAAG	0.0718 normalized occupancy
CAGGTGGC	0.0954 normalized occupancy
ACACGCGC	0.112 normalized occupancy
AATTTGGG	0.0765 normalized occupancy
GGATGCTA	0.0763 normalized occupancy
CGAGCGCA	0.0729 normalized occupancy
CCGCACGG	0.0742 normalized occupancy
ATGAAGCG	0.0749 normalized occupancy
CACCATGC	0.108 normalized occupancy
ATAACATC	0.0807 normalized occupancy
ATCGCATC	0.0742 normalized occupancy
AGGTGGTG	0.0873 normalized occupancy
ACACGTCG	0.0849 normalized occupancy

Sequence	binding signal
AAACATGC	0.0937 normalized occupancy
CCTGCAGG	0.074 normalized occupancy
ATGCATTA	0.0869 normalized occupancy
CACGATGG	0.0884 normalized occupancy
CAAATGCG	0.0791 normalized occupancy
AATCCACG	0.0813 normalized occupancy
ATCTTTAC	0.0755 normalized occupancy
GCTTAGAC	0.0762 normalized occupancy
AACACGGA	0.0756 normalized occupancy
GTGGAATA	0.0822 normalized occupancy
ACACATCC	0.0784 normalized occupancy
CCATTCTA	0.0759 normalized occupancy
AAACAGTA	0.0764 normalized occupancy
ACGTGGAA	0.108 normalized occupancy
AAAGGACT	0.076 normalized occupancy
AACCTTGT	0.0729 normalized occupancy
CGACGCTA	0.0724 normalized occupancy
AGTTTACA	0.0773 normalized occupancy
ATGCGTGC	0.0969 normalized occupancy
ATAGTCTG	0.0754 normalized occupancy
GCATTAGC	0.0727 normalized occupancy
CCATAGGA	0.0736 normalized occupancy
CGTGCACG	0.123 normalized occupancy
CCGCCACC	0.0762 normalized occupancy
CTTAGGCA	0.0777 normalized occupancy

Sequence	binding signal
CATCATGA	0.0846 normalized occupancy
GCACGTGC	0.834 normalized occupancy
AACGATGA	0.0771 normalized occupancy
ATCACGCA	0.0877 normalized occupancy
ATCGTGCA	0.0816 normalized occupancy
CACGCTGC	0.131 normalized occupancy
ACCCCCCC	0.0963 normalized occupancy
CTCTCCAC	0.0859 normalized occupancy
CAACGTTA	0.0767 normalized occupancy
TGCCAAAA	0.0792 normalized occupancy
ACGTGGGA	0.0998 normalized occupancy
ACCACGTA	0.0816 normalized occupancy
CATATGAC	0.0954 normalized occupancy
CATGTGCG	0.181 normalized occupancy
ACCGTGCC	0.0756 normalized occupancy
ATCACGTG	0.363 normalized occupancy
CACACGTA	0.0925 normalized occupancy
TGCATGCA	0.1 normalized occupancy
CATCCACA	0.0859 normalized occupancy
GTGAGTCA	0.0793 normalized occupancy
GCACGAAA	0.078 normalized occupancy
ACTTTGTG	0.0718 normalized occupancy
AACCTCTA	0.0738 normalized occupancy
CGCATCAG	0.0761 normalized occupancy
CTGCCTAA	0.075 normalized occupancy

Sequence	binding signal
ATCGTGAC	0.0839 normalized occupancy
CAACATGG	0.0932 normalized occupancy
CAATGCGG	0.0873 normalized occupancy
ACATGGCT	0.0932 normalized occupancy
GCATGTAC	0.0973 normalized occupancy
ACGTGGCT	0.101 normalized occupancy
ATCCGTGG	0.078 normalized occupancy
CAACGTCA	0.0743 normalized occupancy
AGTGGTCG	0.0719 normalized occupancy
CCACGCAC	0.0964 normalized occupancy
ACGTAGCC	0.0725 normalized occupancy
ACGGCGTC	0.0722 normalized occupancy
CCATGAGC	0.0818 normalized occupancy
AGTCGCAA	0.0744 normalized occupancy
CACATTGA	0.0932 normalized occupancy
CTTAGCCA	0.0761 normalized occupancy
GGTCAGGA	0.0732 normalized occupancy
CGGCACAA	0.0773 normalized occupancy
AAGTTCAG	0.0751 normalized occupancy
CGCACGCC	0.0878 normalized occupancy
AATGCGCG	0.0754 normalized occupancy
CGGGTGAC	0.0779 normalized occupancy
ATAGATGC	0.075 normalized occupancy
